Laboratory results published in PubChem BioAssay (Tox21).
Records with an inconclusive call do not appear. The source made the active and inactive calls. Unless noted, the call rests on the fitted dose curve; in most records, active means well fitted curve in the direction sought with a large enough effect in the repeat runs; inconclusive means weak or mixed curves; inactive means no such curve, though single readings can be large; an effect the other way counts as inactive or inconclusive.

How the values were obtained:
[1] = qHTS assay to identify small molecule antagonists of the peroxisome proliferator-activated receptor delta (PPARd) signaling pathway - cell viability counter screen (AID 743213); further: nearly all actives have a fitted effect of over 50% in size
Outline: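 HEK293H PPARd UAS-bla cells, 5 h pre-incubation, compound + L165041 300 nM final, 17 h 37 C; B/G FRET substrate 2 h RT; then CellTiter-Glo 30 min RT, luminescence.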

[2] = qHTS assay to identify small molecule antagonists of the farnesoid-X-receptor (FXR) signaling pathway - cell viability counter screen (AID 743221; active means well fitted cell-killing curve with a large enough effect in the repeat runs, not every such curve was filed as active; further: nearly all actives have a fitted effect of over 50% in size)
Outline: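 Multiplexed counter screen: viability of FXR-bla HEK 293T cells under agonist stimulation by chenodeoxycholic acid (50 uM, final) and test compound for 16 h at 37 C, measured by CellTiter-Glo luminescence in the reporter wells.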

[3] = molecular target: Vitamin D3 receptor (Homo sapiens) (UniProt P11473); test: qHTS assay to identify small molecule antagonists of the vitamin D receptor (VDR) signaling pathway (AID 743223; active means well fitted inhibition curve with a large enough effect in the signal ratio in the repeat runs, not every such curve was filed as active; the % refers to the signal ratio)
Outline: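 Cells carrying a VDR-driven beta-lactamase reporter (VDR-bla) were co-treated with compound and 3 nM final 1alpha,25-dihydroxyvitamin D3 for 16 h at 37C; reporter activity was measured as FRET substrate fluorescence after 2 h at room temperature.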

[4] = qHTS assay to identify small molecule agonists of the vitamin D receptor (VDR) signaling pathway - cell viability counter screen (AID 743224); further: series mostly up to about 63 µM; nearly all actives have a fitted effect of over 50% in size
Outline: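 Luminescence from CellTiter-Glo, read after 30 min at room temperature, reports viability of VDR-bla cells treated with compounds for 16 h at 37C in the wells used for the beta-lactamase FRET read.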

[5] = qHTS assay to identify small molecule antagonists of the vitamin D receptor (VDR) signaling pathway - cell viability counter screen (AID 743225); further: nearly all actives have a fitted effect of over 50% in size
Outline: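 HEK293T VDR-bla; cpd + 1a,25-(OH)2D3 3 nM final, 16 h 37C/5% CO2; B/G FRET substrate 2 h RT; then CellTiter-Glo 30 min RT, luminescence.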

[6] = qHTS assay to identify small molecule agonists of the NFkB signaling pathway - cell viability counter screen (AID 1159515; calls by dose curve; further: series mostly up to about 61 µM; nearly all actives have a fitted effect of over 55% in size)
Outline: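 Luminescence from CellTiter-Glo (30 min, room temperature) gives viability, measured in the same wells as the beta-lactamase reporter read. Cells were NFkB-bla ME-180, 2,000 per well, treated 5 hr with compounds.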

[7] = qHTS assay to identify small molecule agonists of the endoplasmic reticulum stress response signaling pathway (AID 1159516; active means well fitted activation curve with a large enough effect in the signal ratio in the repeat runs, not every such curve was filed as active; the % refers to the signal ratio)
Outline: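 Read-out is beta-lactamase cleavage of a FRET substrate (405 nm excitation; 460 and 530 nm emissions) in ESRE-bla HeLa cells after a 5 hr compound exposure at 37 C. Substrate incubation ran 2 hr at room temperature.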

[8] = qHTS assay to identify small molecule agonists of the endoplasmic reticulum stress response signaling pathway - cell viability counter screen (AID 1159517; calls by dose curve)
Outline: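 ESRE-bla HeLa cells, 1,500 per well, seeded overnight then treated with compounds for 5 hr at 37 C. After the beta-lactamase read, viability in the same wells is measured by CellTiter-Glo luminescence after 30 min at room temperature.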

[9] = qHTS assay to identify small molecule antagonists of the retinoid-related orphan receptor gamma (ROR-gamma) signaling pathway - cell viability counter screen (AID 1159520); further: nearly all actives have a fitted effect of over 50% in size
Outline: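 Tet-on ROR gamma CHO cells were given compounds for 2 hr, then doxycycline hyclate at 1 uM final, and incubated 16 hr at 37 C. Viability was measured as ATP content by CellTiter-Glo luminescence.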

[10] = molecular target: Nuclear receptor ROR-gamma (Homo sapiens) (UniProt P51449); test: qHTS assay to identify small molecule antagonists of the retinoid-related orphan receptor gamma (ROR-gamma) signaling pathway (AID 1159521)
Outline: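 Cells were plated, rested 4 h at 37 C, exposed to compounds for 2 h, then given 1 uM final doxycycline hyclate to induce RORγ expression. After 16 h, ONE-Glo luminescence from the ROR response element reporter was measured.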

[11] = qHTS assay to identify small molecule agonists of the AP-1 signaling pathway - cell viability counter screen (AID 1159525; calls by dose curve; further: nearly all actives have a fitted effect of over 55% in size)
Outline: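 AP-1-bla ME-180 cells in Opti-MEM with 0.5% dialyzed FBS, compound exposure 5 h at 37 C in 15-point titration. Viability read in the same wells as ATP content by CellTiter-Glo luminescence, normalised to tetra-n-octylammonium bromide and DMSO controls.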

[12] = qHTS assay to identify small molecule agonists of the AP-1 signaling pathway (AID 1159526; calls by dose curve)
[13] = molecular target: Retinoic acid receptor RXR-alpha (Homo sapiens) (UniProt P19793); test: qHTS assay to identify small molecule agonists of the RXR signaling pathway (AID 1159527; calls by dose curve; further: nearly all actives have a fitted effect of over 35% in size)
Outline: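 Cells plated at 2,000/well, rested 5 hr at 37 C, pin-dosed with DMSO compound solutions, incubated 16 hr, then loaded with B/G FRET substrate for 2 hr at RT before dual-emission fluorescence reading.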

[14] = qHTS assay to identify small molecule agonists of the RXR signaling pathway - cell viability counter screen (AID 1159529)
Outline: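 Steps: seed RXR-alpha-UAS-bla HEK 293T cells in assay medium containing 2% charcoal-stripped FBS; incubate 5 hr; add compounds in DMSO; incubate 16 hr at 37 C; after the bla read, add CellTiter-Glo and read luminescence at 30 min.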

[15] = qHTS assay to identify small molecule antagonists of the retinoid acid receptor (RAR) signaling pathway - cell viability counter screen (AID 1159551); further: nearly all actives have a fitted effect of over 35% in size
Outline: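 Luminescent ATP quantitation (CellTiter-Glo) gave cell viability in C3RL4 cells exposed to test chemicals for 6 h at 37 C alongside 1 uM final retinol.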

[16] = qHTS assay to identify small molecule antagonists of the retinoic acid receptor (RAR) signaling pathway (AID 1159552; further: nearly all actives have a fitted effect of over 50% in size)
Outline: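 Retinol at 1 uM final stimulated RARE-luciferase expression in C3RL4 cells exposed to test compounds for 6 hr at 37 C. Reduced luminescence, read 30 min after detection reagent, indicated pathway antagonism.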

[17] = molecular target: Peroxisome proliferator-activated receptor delta (Homo sapiens) (UniProt Q03181); test: qHTS assay to identify small molecule antagonists of the peroxisome proliferator-activated receptor delta (PPARd) signaling pathway (AID 743215; active means well fitted inhibition curve with a large enough effect in the signal ratio in the repeat runs, not every such curve was filed as active; the % refers to the signal ratio;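 further: cells stimulated with agonist L165041 at 300 nM final during compound exposure; series mostly up to about 62 µM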)
Outline: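 Read-out is beta-lactamase FRET fluorescence, measured 2 h after substrate addition at room temperature. Beforehand, UAS-bla HEK293H cells carrying the PPARd reporter were exposed to compounds with L165041 at 300 nM final for 17 h at 37 C.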

[18] = molecular target: Bile acid receptor (Homo sapiens) (UniProt Q96RI1); test: qHTS assay to identify small molecule agonists of the farnesoid-X-receptor (FXR) signaling pathway (AID 743220; active means well fitted activation curve with a large enough effect in the signal ratio in the repeat runs, not every such curve was filed as active; the % refers to the signal ratio)
Outline: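 Beta-lactamase reporter under UAS control in GeneBLAzer FXR HEK 293T cells (5000/well) measured with LiveBLAzer FRET substrate after 2 h at room temperature. Compound exposure lasted 16 h at 37C.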

[19] = qHTS assay to identify small molecule agonists of the farnesoid-X-receptor (FXR) signaling pathway - cell viability counter screen (AID 743218); further: nearly all actives have a fitted effect of over 45% in size
Outline: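 HEK 293T FXR-bla cells; 5 h pre-incubation, 16 h compound exposure at 37 C; LiveBLAzer substrate 2 h RT, then CellTiter-Glo 30 min RT, luminescence.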

Measured: Potency

Sequence of Peroxisome proliferator-activated receptor delta (Homo sapiens) (Q03181 whole entry, looked up): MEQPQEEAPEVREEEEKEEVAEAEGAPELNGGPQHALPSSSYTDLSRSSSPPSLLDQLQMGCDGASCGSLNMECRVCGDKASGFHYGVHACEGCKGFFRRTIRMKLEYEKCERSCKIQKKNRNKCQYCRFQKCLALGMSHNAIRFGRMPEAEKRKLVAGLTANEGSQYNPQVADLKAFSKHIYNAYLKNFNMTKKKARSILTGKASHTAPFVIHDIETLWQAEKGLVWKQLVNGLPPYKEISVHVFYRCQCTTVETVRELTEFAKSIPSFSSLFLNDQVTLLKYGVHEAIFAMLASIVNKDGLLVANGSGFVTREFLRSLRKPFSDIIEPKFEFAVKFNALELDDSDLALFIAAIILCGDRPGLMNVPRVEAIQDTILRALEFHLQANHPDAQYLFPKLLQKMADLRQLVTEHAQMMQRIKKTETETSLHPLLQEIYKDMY
Sequence of Retinoic acid receptor RXR-alpha (Homo sapiens) (P19793 whole entry, looked up): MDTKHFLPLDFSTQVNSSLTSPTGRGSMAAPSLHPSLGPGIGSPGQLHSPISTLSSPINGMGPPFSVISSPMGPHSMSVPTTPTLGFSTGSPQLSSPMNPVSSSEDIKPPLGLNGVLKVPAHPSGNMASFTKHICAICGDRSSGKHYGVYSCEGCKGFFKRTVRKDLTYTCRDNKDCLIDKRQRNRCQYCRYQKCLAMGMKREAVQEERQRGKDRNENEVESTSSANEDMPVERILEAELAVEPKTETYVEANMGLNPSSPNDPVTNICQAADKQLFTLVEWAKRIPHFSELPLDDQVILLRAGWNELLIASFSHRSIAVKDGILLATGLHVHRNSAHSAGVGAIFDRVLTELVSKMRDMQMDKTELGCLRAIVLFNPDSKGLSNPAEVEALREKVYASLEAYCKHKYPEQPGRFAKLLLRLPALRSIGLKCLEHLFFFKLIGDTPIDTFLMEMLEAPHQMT
Sequence of Vitamin D3 receptor (Homo sapiens) (P11473 whole entry, looked up): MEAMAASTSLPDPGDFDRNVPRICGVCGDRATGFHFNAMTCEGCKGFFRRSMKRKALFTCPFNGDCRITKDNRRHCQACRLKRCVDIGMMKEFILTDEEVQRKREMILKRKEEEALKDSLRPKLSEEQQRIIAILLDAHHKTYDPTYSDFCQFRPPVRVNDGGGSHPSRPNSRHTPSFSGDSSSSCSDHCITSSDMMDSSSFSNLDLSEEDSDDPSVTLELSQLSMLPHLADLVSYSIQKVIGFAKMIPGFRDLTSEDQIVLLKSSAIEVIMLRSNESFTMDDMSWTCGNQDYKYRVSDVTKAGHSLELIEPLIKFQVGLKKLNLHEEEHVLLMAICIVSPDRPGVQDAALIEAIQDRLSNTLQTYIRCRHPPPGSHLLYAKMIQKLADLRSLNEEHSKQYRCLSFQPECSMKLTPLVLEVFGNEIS
Sequence of Bile acid receptor (Homo sapiens) (Q96RI1 whole entry, looked up): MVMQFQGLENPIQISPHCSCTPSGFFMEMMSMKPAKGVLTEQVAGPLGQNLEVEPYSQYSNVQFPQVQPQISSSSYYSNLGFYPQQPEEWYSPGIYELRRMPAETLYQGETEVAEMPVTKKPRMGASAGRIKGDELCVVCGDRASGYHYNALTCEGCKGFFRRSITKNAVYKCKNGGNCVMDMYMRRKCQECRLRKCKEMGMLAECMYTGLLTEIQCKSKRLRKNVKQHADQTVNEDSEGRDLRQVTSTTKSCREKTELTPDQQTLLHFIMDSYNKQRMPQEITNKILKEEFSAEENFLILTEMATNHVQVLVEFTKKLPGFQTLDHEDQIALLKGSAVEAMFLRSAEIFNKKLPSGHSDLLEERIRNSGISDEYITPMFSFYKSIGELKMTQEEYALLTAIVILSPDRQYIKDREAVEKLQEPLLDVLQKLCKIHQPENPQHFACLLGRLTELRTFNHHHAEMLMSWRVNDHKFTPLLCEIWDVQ

CCn1cc[n+](C)c1C
not listed: [17] | [18] | [19]
inactive: all other assays above

COP(=O)(OC)C(O)C(Cl)(Cl)Cl (stereo not given)
not listed: [3] | [11] | [19]
inactive: all other assays above

CCCC[n+]1cccc(C)c1
not listed: [3] | [11] | [16] | [17] | [18]
inactive: all other assays above

CCCn1cc[n+](C)c1
not listed: [3] | [11] | [16] | [18] | [19]
inactive: all other assays above

CNC
not listed: [11] | [16] | [18] | [19]
inactive: all other assays above

C1CCC(NC2CCCCC2)CC1
not listed: [18]
inactive: all other assays above

COc1ccccc1N
not listed: [3] | [17] | [18]
inactive: all other assays above

Oc1ccccc1-c1ccccc1
not listed: [11] | [16] | [18]
inactive: all other assays above
